Bioassay records as filed in PubChem BioAssay.
HIF-2a block = inhibitors of HIF-2a; hit rate 0.72% among 360,000; AID 624352; inhibition, % at 18.8 µM; 786-0 RCC cells HIF-2a reporter, luciferase luminescence, overnight;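 active = inhibition of the luminescence signal of 40% or more relative to plate controls, in a single-dose primary screen at 18.75 µM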
TROY NFkB inh = blocks TROY-dependent signaling in reporter cells; Q293 LMP1-TROYcd NF-kB luciferase reporter, 4 h; inhibition, % at 10 µM; hit rate 0.98% among 360,000; AID 1347056;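 active = compounds whose plate-normalised and pattern-corrected inhibition of the luciferase reporter signal at the single screening dose is 50% or more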
TWEAK-Fn14 inh = blocks TWEAK-Fn14 interaction in a reporter cell assay | TWEAK-stimulated Fn14 reporter cells, luciferase luminescence, 8 h | hit rate 2% among 360,000 | AID 1159606 | inhibition, % at 10 µM; in the data active = inhibition above about 50%
CF NFkB block = cystic fibrosis NF-kB activation inhibition. KKLEB NF-kB-GFP reporter, PAF-induced, GFP fluorescence overnight. hit rate 0.86% among 360,000. inhibition, % at 5 µM. AID 588850;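 active = at least 50% inhibition at 5 µM, scaled per plate between neutral and stimulator controls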;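 also: PAF is a Pseudomonas aeruginosa culture filtrate used as stimulus; plate controls were PAF-stimulated DMSO wells for no effect and unstimulated DMSO wells for full effect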
KKLEB tox = CF airway cell cytotoxicity counter-screen; KKLEB CF airway cells viability, ATPlite luminescence, overnight; active compounds read low; cells stimulated with P. aeruginosa culture filtrate; activity change (cytotoxicity), % at 5 µM; hit rate 0.36% among 360,000; AID 602141;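 active = corrected activity change at or below -50% at 5 µM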
Peg3 promoter = Peg3 promoter activity inhibition. HeLa PEG-Prom luciferase reporter, luminescence, overnight. inhibition, % at 20 µM. hit rate 1.7% among 360,000;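 active = inhibition of at least 50% at 20 µM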
Numbers without * were called inactive; . = no result shown. Compounds with a hit are over-represented: about 4% of the library has one in this group of screens.

SMILES	HIF-2a block	TROY NFkB inh	TWEAK-Fn14 inh	CF NFkB block	KKLEB tox	Peg3 promoter
Cc1ccc(N=Cc2ccc[nH]2)c(O)c1	-182	76*	42	-3	4	-185
CC[C@]1(C(=O)OC)[C@H]2C(=O)N(Cc3ccccc3)C(=O)[C@H]2[C@H]2CN=C(SCc3ccc(C(=O)OC)cc3)N21	10	1	11	11	-2	8
COc1ccc2c(c1)CCCN2C(N)=O	-5	4	58*	0	-5	1
CC1Oc2ccccc2OC1(O)c1ccc2ccccc2n1 (configuration not stated)	1	-17	1	-10	6	-11
O=C(NCCc1ccccc1)c1ccc([N+](=O)[O-])cc1	-122	11	58*	-18	-7	-75
O=C(NCc1ccccc1)c1sc(=S)n2c1[nH]c(=O)c1ccccc12	-9	45	-40	51*	-19	14
CN1CCN(CC(=O)Nc2nc(-c3ccccc3)cs2)CC1	-19	-8	-1	-4	-2	-18
CC(C)(C)OC(=O)NCc1ccc(NC(=O)c2nc[nH]c2C(=O)NCCCNC(=O)c2[nH]cnc2C(=O)Nc2ccc(CNC(=O)OC(C)(C)C)cc2)cc1	16	19	73*	40	7	78*
CCN(C[C@H]1N[C@@](Cc2ccccc2)(C(=O)OC)[C@H]2C(=O)N(Cc3ccccc3)C(=O)[C@@H]12)C(=O)c1ccc(F)cc1	5	3	8	-3	-7	7
N=C(N)SCc1cn(-c2ccccc2)nc1-c1ccc(Br)cc1	-23	9	1	16	-5	108*
Cc1ccc(NC(=O)C2CCN(S(=O)(=O)c3ccc4c(c3)NC(=O)C(C)S4)CC2)c(C)c1 (configuration not stated)	-9	-11	-2	3	-4	-6
O=C(NC(NCc1cccnc1)C(Cl)(Cl)Cl)c1cccc2ccccc12 (configuration not stated)	23	-7	65*	10	-9	22
COc1ccccc1NCC(=O)N/N=C/c1c(O)ccc2ccccc12	9	24	36	9	-17	56*
CCc1ccc(-c2cc(C(=O)N/N=C/c3c[nH]c4ccccc34)[nH]n2)cc1	-122	34	59*	18	-23	-132
COC(=O)c1[nH]c2cccc(Cl)c2c1NC(=O)CN(C)C1CCCCC1	22	-2	95*	-5	5	14
NC(=O)NCc1ccccc1	1	-11	3	-21	8	-9
CS(=O)(=O)c1ccc(Cl)c(NC(=O)CN2CCN(C(=O)c3cccs3)CC2)c1	-1	6	-17	-6	9	-6
Cc1nc2nc(SCc3ccccc3)nn2c(C)c1C	-163	-39	-31	2	-3	-88
Cc1noc(C)c1CSc1ccccc1C(=O)O	5	-1	37	5	3	9
Cc1nn(Cc2c(Cl)cccc2Cl)c(C)c1NC(=O)Cn1nc([N+](=O)[O-])c(Cl)c1C	26	-12	-18	-2	-9	6
CCC(=O)N(C)C[C@H]1Oc2ncc(C#Cc3ccncc3)cc2C(=O)N([C@@H](C)CO)C[C@@H]1C	8	1	10	-17	5	-19
O=C(Nc1nc(-c2ccc(Oc3ccccc3)cc2)cs1)C1=COCCO1	-53	33	62*	-2	-12	-35
Cc1ccccc1NC(=O)CCN1C(=O)CSC1=O	-2	-3	-6	-7	14	-2
COc1cc(CCC(=O)Nc2ccc(C)c(S(=O)(=O)N3CCCCCC3)c2)cc(OC)c1OC	8	34	51*	-6	-7	40
c1ccc([C@H]2CNCCN2CCc2cccc3ccccc23)cc1	1	13	13	32	-14	86*
SMILES	HIF-2a block	TROY NFkB inh	TWEAK-Fn14 inh	CF NFkB block	KKLEB tox	Peg3 promoter
CC(=O)OCC(=O)C1(O)CCC2C3CCC4=CC(=O)CCC4(C)C3C(O)CC21C (configuration not stated)	14	28	16	60*	31	-3
COc1cc([C@@H]2c3cc4c(cc3[C@@H](O)[C@H]3COC(=O)[C@H]23)OCO4)cc(OC)c1O[Si](C)(C)C(C)(C)C	3	12	6	24	5	39
O=C(Nc1nccs1)C(c1ccccc1)N1CCCC1 (configuration not stated)	13	7	86*	-15	9	-2
Cc1ccc(O)c(-c2cc(C(=O)Nc3ccc(S(=O)(=O)N4CC(C)OC(C)C4)cc3)[nH]n2)c1 (configuration not stated)	-4	44	49	-5	9	55*
Cc1ccc2nc(-c3ccc(SCC(=O)Nc4nnc(C)s4)nc3)[nH]c2c1	-35	-49	25	-16	5	99*
CCOC(=O)c1sc(NC(=O)CSc2n[nH]c(-c3ccc(Cl)cc3Cl)n2)c(C#N)c1C	4	63*	-4	49	-33	30
Cn1c(=O)c2cc(NC(=O)Cc3ccccc3F)ccc2n1Cc1ccc(Cl)cc1	-81	-6	-13	-4	0	-30
C=CCn1c2ccccc2c(=O)c2cc(C#CC3(O)CCCCC3)ccc21	-209	70*	2	4	-35	-135
CCc1nc2ccccc2c(C(=O)OCCN2C(=O)c3ccccc3C2=O)c1C	10	-1	18	20	-26	18
COc1ccc(NC(=O)Nc2cccnc2)cc1	-125	-8	-31	15	9	-86
Nc1nnnn1/N=C/C=C/c1ccccc1	-106	-30	-21	14	-10	-89
Cc1nc(=O)c(-c2ccccc2)c(C)n1CCCO	18	3	-21	-7	12	-3
CCN1CCN(Cc2ccc(NC(=O)c3ccc(C)c(NC(=O)C4=NN(c5ccccc5)C(=O)C4)c3)cc2C(F)(F)F)CC1	-13	-2	-11	15	5	-34
Cc1ccc(-c2csc(NC(=O)C3=NN(c4ccccc4)C(=O)CC3)n2)cc1	-14	17	55*	-12	-15	-4
CCCS(=O)(=O)c1c(S(=O)(=O)CCC)c2c(C)cccn2c1C(=O)N/N=C/c1cc(O)cc(O)c1	10	-2	-43	11	0	53*
O=C(COC(=O)/C=C/C(=O)OCC(=O)NC12CC3CC(CC(C3)C1)C2)NC12CC3CC(CC(C3)C1)C2	29	6	-10	41	-16	103*
C=CC[C@H](CC(=O)N(CCO)Cc1ccccc1)C(=O)N[C@@H](COC(=O)[C@@H](CC=C)CC(=O)OC(C)(C)C)Cc1c[nH]c2ccccc12	0	0	36	14	2	29
CCC1CSC(Nc2ccc(C(=O)/C=C/c3ccc(OC)c(OC)c3)cc2)=N1 (configuration not stated)	27	47	74*	14	-7	91*
O=S(=O)(Nc1cc2nc3ccccc3nc2n1Cc1ccccc1)c1ccc(Cl)cc1	-6	49	96*	52*	-10	23
Cc1ccc(S(=O)(=O)N2[C@@H](c3ccc(C(C)(C)C)cc3)C(C(=O)O)=CC[C@H]2c2ccc(Cl)c(Cl)c2)cc1	-6	8	38	32	9	1
O=C(/C=C/c1ccccc1)Nc1cc(NC(=O)/C=C/c2ccccc2)cc(C(=O)O)c1	19	-4	2	-6	16	14
